ABCB6 inh 2 = inhibitors of human ABC transporter ABCB6; K562-ABCB6 porphyrin accumulation, flow cytometry, 1 h; hits give low values; Q9NP58; 0.19% of 360,000 active; AID 602162; fluorescence ratio to DMSO, % at 10 µM;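 active = fluorescence ratio to DMSO below 75%, the collection mean minus 3 SD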;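 note: signal is porphyrin accumulated inside mitochondria; lower ratio means ABCB6 inhibition with less porphyrin fluorescence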
Target sequence (Q9NP58 whole entry, looked up): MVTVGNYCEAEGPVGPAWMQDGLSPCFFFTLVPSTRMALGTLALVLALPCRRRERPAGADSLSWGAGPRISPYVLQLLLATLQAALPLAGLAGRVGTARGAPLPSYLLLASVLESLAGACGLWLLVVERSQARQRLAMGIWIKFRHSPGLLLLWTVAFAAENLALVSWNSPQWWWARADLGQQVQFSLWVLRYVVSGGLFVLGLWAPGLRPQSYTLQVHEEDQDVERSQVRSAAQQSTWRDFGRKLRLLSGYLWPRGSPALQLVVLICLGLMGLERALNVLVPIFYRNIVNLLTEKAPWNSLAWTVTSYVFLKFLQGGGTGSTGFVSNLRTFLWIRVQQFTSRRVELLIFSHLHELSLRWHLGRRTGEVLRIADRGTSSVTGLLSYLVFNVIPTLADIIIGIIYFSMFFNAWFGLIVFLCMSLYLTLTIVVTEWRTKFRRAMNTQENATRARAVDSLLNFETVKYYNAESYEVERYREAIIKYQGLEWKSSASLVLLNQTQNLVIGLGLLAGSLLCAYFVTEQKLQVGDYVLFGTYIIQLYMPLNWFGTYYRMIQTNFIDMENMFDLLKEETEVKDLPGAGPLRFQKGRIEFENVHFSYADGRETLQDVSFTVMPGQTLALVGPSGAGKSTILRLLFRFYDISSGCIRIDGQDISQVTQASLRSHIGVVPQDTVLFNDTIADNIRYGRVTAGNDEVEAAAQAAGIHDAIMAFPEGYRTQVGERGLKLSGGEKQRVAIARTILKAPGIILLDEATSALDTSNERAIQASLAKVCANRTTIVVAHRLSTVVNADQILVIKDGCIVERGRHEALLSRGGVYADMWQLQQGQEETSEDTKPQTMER
SMARCA2 act = activators of SMARCA2 function | MG213 cells, MMTV-luciferase reporter, dexamethasone, overnight | activation, % at 9.1 µM | 1% of 370,000 active | AID 652017; in the data active = activation above about 7.8%
MsrA act = activates bovine MsrA enzyme; purified bovine MsrA, absorbance read-out; activation, % at 10.6 µM; 0.3% of 360,000 active; AID 602163; in the data active = activation above about 7.5%
MsrA inh = bovine MsrA inhibition; 0.75% of 360,000 active; inhibition, % at 15.5 µM; purified bovine MsrA, absorbance read-out; in the data active = inhibition above about 4.5%
SMARCA2 act conf = confirmation of SMARCA2 (BRM) function activators | activation, % at 9.1 µM | shares compounds with SMARCA2 act | 30% of 3,500 active | MG213 cells, MMTV-luciferase with dexamethasone, luminescence, overnight; MG213 cells expressing E1A, Rb sequestered; DMSO wells 0%, reference activator 100%;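 active = activation above its plate's cutoff, the mean activation of tested wells plus 3 SD, cut at about 7.9% in these data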
GAL4-VP16 Luc = GAL4-VP16 reporter activation counter-screen; shares compounds with SMARCA2 act; HEK293 GAL4-VP16 pG5luc reporter, luciferase luminescence; scaled: DMSO wells 0%, SAHA wells 100%; activation, % at 9.1 µM; 41% of 3,500 active;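 active = activation above the solvent-only control well mean plus 3 SD, averaged across control plates, cut at about 5.2% in these data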
Large screens that a line does not name were inactive (follow-up assays come after a bar, where shown). The list is not random: actives were taken first. Their share in the collection is about 2.1%.

CCCSc1nc2sc3c(c2c(=O)[nH]1)CC(C)(CC)OC3 (stereo not drawn)	none
O=C(CN1CCCCC1)Nc1c2c(nc3ccccc13)N(c1ccccc1)CC2	SMARCA2 act 11 | SMARCA2 act conf 9.4 | GAL4-VP16 Luc inactive
Cc1nc(N)c(C#N)c(-c2cccnc2)c1C	none
CN(C)CCCNc1nc2sc3c(c2c(=O)n1CCc1ccccc1)CCCCC3	SMARCA2 act 10 | SMARCA2 act conf inactive | GAL4-VP16 Luc inactive
CCCCOc1ccc(C(=O)N/C(=C/C=C/c2ccccc2)C(=O)NC)cc1	none
O=Cc1ccc(N2CCCCC2)cc1	none
COc1ccc(OC)c(S(=O)(=O)N2CCC(C(=O)NCc3cccs3)CC2)c1	none (no result: ABCB6 inh 2, MsrA act, MsrA inh)
NS(=O)(=O)c1ccc(N=Nc2c(O)ccc3ccccc23)cc1	SMARCA2 act 8.8 | SMARCA2 act conf inactive | GAL4-VP16 Luc inactive
COc1cccc(C(=O)Nc2cc(C(=O)NCCc3ccccc3)ccc2Cl)c1	none
COc1ccc(C2=Nn3c(nnc3-c3ccccc3Cl)SC2)cc1OC1CCOC1 (stereo not drawn)	SMARCA2 act 10.7 | SMARCA2 act conf 18.0 | GAL4-VP16 Luc inactive
Cc1ccc(C(=O)Nc2ccc(NC(=O)c3cccs3)cc2)cc1[N+](=O)[O-]	SMARCA2 act 9.0 | SMARCA2 act conf inactive | GAL4-VP16 Luc inactive
O=C1[C@@H](C2CC2)[C@@H]2c3ccccc3C=NN2[C@@H]2c3ccccc3C=NN12	none (no result: ABCB6 inh 2, MsrA act, MsrA inh)
O=C(OC12CCCN(C1)/C(=C/c1ccncc1)C2)c1ccc(Cl)cc1 (stereo not drawn)	none (no result: ABCB6 inh 2, MsrA act, MsrA inh)
O=C(NN=C1CCCC1)c1cccc(O)c1	SMARCA2 act 8.9 | SMARCA2 act conf inactive | GAL4-VP16 Luc inactive
COc1ccc(C(=O)CSc2nccn2C)cc1	SMARCA2 act 11 | SMARCA2 act conf inactive | GAL4-VP16 Luc inactive
CCCN1CCCCC(NC(=O)c2c(F)cccc2F)C1=O (stereo not drawn)	none (no result: ABCB6 inh 2, MsrA act)
CCSc1nc(C(F)(F)F)cc(=O)n1-c1ccccc1	none
CCN(CC)S(=O)(=O)c1cc(NC(=O)C(C)N(C)CC(=O)Nc2c(C)cccc2C)ccc1C (stereo not drawn)	SMARCA2 act 9.2 | SMARCA2 act conf inactive | GAL4-VP16 Luc inactive
c1ccc(C2=Nc3ccccc3NC(c3ccccc3)C2)cc1 (stereo not drawn)	SMARCA2 act 9.7 | SMARCA2 act conf inactive | GAL4-VP16 Luc 7.0
CCN(CC)CCNC(=O)Cc1c(C(=O)O)n(C)c2ccccc12	SMARCA2 act 9.5 | SMARCA2 act conf inactive | GAL4-VP16 Luc inactive
O=C(COC(=O)c1cccc2ccccc12)NCCCc1ccccc1	none
C/C=C(\C)CN1CCN(c2ccccc2F)CC1	none
CC(=O)Nc1ccc(-c2ccnc3c2CC(C)(C(=O)Nc2cccc(OC(F)(F)F)c2)O3)cc1 (stereo not drawn)	none
O=C(Cn1cncn1)N/N=C/c1cccc(Cl)c1	SMARCA2 act 8.3 | SMARCA2 act conf inactive | GAL4-VP16 Luc inactive
CC(C)CNC(=O)c1c(N)n(/N=C/c2ccccn2)c2nc3ccccc3nc12	SMARCA2 act 8.5 | SMARCA2 act conf inactive | GAL4-VP16 Luc inactive
Cc1cccc(N2C(=O)NC3(CCCCC3)C2=O)c1	none
O=C(O)/C(=C\c1ccc(Cl)cc1)c1ccc(S(=O)(=O)N2CCCC2)s1	none
COc1ccc(C2=Nn3c(nnc3-c3ccccc3Cl)SC2)cc1OC1CCCC1	none
Cc1ccc(NC(=S)N/N=C/c2c(C)[nH]c3ccccc23)cc1	none
O=C(/C=C/c1cccc(F)c1)c1ccc(N2CCOCC2)cc1	none
Cc1ccc2nc3n(c(=O)c2c1)-c1cc2ccccc2cc1C(=O)NC3Cc1ccccc1 (stereo not drawn)	none
COc1cc(/C=N/NC(=S)N/N=C/c2cc(OC)c(OC)c(OC)c2)cc(OC)c1OC	none
COc1ccc(C2=Nn3c(nnc3-c3ccco3)SC2)cc1OC	SMARCA2 act 8.2 | SMARCA2 act conf 13.0 | GAL4-VP16 Luc 9.2
Cc1ccc2cccc(N=Cc3c(C)[nH]n(-c4ccccc4)c3=O)c2n1	SMARCA2 act 13.6 | SMARCA2 act conf inactive | GAL4-VP16 Luc 8.1
CN(C)c1ccc(NC(=O)Nc2ccc3c(c2)nnn3C)cc1	SMARCA2 act 19.7 | SMARCA2 act conf 10.6 | GAL4-VP16 Luc 6.1
Cc1ccc2oc(=O)c3cnn(CC(=O)NCCN(C)C)c3c2c1	none
CN(C)c1ccc(NC(=O)Nc2cccc(Cl)c2)cc1	SMARCA2 act 9.7 | SMARCA2 act conf inactive | GAL4-VP16 Luc 15.1
C#Cc1cccc(OC[C@@H](O)CN2CCC(C(O)(c3ccccc3)c3ccccc3)CC2)c1	none (no result: ABCB6 inh 2, MsrA act, MsrA inh)
O=C(COC(=O)c1nc(Cl)c(Cl)c(Cl)c1Cl)c1ccc[nH]1	SMARCA2 act 9.3 | SMARCA2 act conf 20.0 | GAL4-VP16 Luc inactive
CCc1ccc(S(=O)(=O)NCCc2cn3cccc(C)c3n2)s1	SMARCA2 act 8.1 | SMARCA2 act conf inactive | GAL4-VP16 Luc inactive
CCOC(=O)C[n+]1c(C)csc1C	SMARCA2 act 8.6 | SMARCA2 act conf inactive | GAL4-VP16 Luc inactive
COc1ccc2oc(=O)c(-c3nnc(NCc4ccco4)s3)cc2c1	SMARCA2 act 15 | SMARCA2 act conf 15 | GAL4-VP16 Luc 6.5
COC(=O)C1CCN(C(=O)CN2CCC(C(=O)c3ccc(C)cc3)CC2)CC1	none (no result: ABCB6 inh 2, MsrA act, MsrA inh)
Cc1ccc(C(=O)Nc2ccc(F)cc2)cc1NC1=NC2CS(=O)(=O)CC2S1 (stereo not drawn)	SMARCA2 act 9.8 | SMARCA2 act conf inactive | GAL4-VP16 Luc inactive
COc1cccc(-c2cnc3c(NC=O)cc(-c4ccc(N5CCN(C)CC5)cc4)cn23)c1	SMARCA2 act 15.4 | SMARCA2 act conf 37.2 | GAL4-VP16 Luc inactive
COc1ccc(/C=N/NC(=O)c2ccn[nH]2)cc1COc1ccc(F)cc1	SMARCA2 act 8.4 | SMARCA2 act conf inactive | GAL4-VP16 Luc inactive
COc1cccc(C(=O)N2CCCc3ccccc32)c1OC	none
Nc1nc(Sc2ccc([N+](=O)[O-])c3nonc23)c2[nH]cnc2n1	SMARCA2 act 26.4 | SMARCA2 act conf inactive | GAL4-VP16 Luc inactive
Cc1cc(Cl)c2oc(C(=O)NCC(C)(C)N3CCOCC3)c(C)c2c1	SMARCA2 act 9.3 | SMARCA2 act conf inactive | GAL4-VP16 Luc 5.2
O=C(N/N=C/c1ccncc1)c1ccccn1	none
O=C1C(NC(=O)N2c3ccccc3C=Cc3ccccc32)CCCCN1Cc1ccc(Cl)cc1 (stereo not drawn)	none (no result: ABCB6 inh 2, MsrA act, MsrA inh)
C(=N/N1CCN(c2ccccc2)CC1)/c1ccco1	none (no result: ABCB6 inh 2, MsrA act, MsrA inh)
C(=N\Nc1ncnc2ccccc12)/c1ccccc1	SMARCA2 act 9.2 | SMARCA2 act conf 10.8 | GAL4-VP16 Luc 9.1
O=S1(=O)CC(N2CCN(Cc3ccccc3F)CC2)CN1Cc1cn(Cc2cccc(Cl)c2)nn1 (stereo not drawn)	none
Cn1cnc2ccc([N+](=O)[O-])cc2c1=O	none
CN(C)CCNC(=O)c1cccc2ccc(-c3ccc(-c4ccccc4)cc3)nc12	SMARCA2 act 8.6 | SMARCA2 act conf 23.7 | GAL4-VP16 Luc inactive
Cc1ccc(CN2CCN(c3ccccn3)CC2)s1	SMARCA2 act 9.6 | SMARCA2 act conf inactive | GAL4-VP16 Luc inactive
CC(C)C[C@@H]1COc2cc(N3CCCC3)ccc2S(=O)(=O)N1C	none (no result: ABCB6 inh 2, MsrA act, MsrA inh)
COc1ccc(-c2cnc3c(NC=O)cc(-c4ccc(C(=O)N5CCOCC5)cc4)cn23)cc1OC	SMARCA2 act 12.3 | SMARCA2 act conf inactive | GAL4-VP16 Luc inactive

Source: PubChem (several laboratories)
